Whole data set: some 33,000 sequences, median “E-score (-0.5 to 0.5)” near -0.021, cut for the highest 2% near 0.32. The sample as a whole holds a higher share of the highest values than the screen did.
Biological target: T1, Zap1 (UniProt P47043)
T1 sequence: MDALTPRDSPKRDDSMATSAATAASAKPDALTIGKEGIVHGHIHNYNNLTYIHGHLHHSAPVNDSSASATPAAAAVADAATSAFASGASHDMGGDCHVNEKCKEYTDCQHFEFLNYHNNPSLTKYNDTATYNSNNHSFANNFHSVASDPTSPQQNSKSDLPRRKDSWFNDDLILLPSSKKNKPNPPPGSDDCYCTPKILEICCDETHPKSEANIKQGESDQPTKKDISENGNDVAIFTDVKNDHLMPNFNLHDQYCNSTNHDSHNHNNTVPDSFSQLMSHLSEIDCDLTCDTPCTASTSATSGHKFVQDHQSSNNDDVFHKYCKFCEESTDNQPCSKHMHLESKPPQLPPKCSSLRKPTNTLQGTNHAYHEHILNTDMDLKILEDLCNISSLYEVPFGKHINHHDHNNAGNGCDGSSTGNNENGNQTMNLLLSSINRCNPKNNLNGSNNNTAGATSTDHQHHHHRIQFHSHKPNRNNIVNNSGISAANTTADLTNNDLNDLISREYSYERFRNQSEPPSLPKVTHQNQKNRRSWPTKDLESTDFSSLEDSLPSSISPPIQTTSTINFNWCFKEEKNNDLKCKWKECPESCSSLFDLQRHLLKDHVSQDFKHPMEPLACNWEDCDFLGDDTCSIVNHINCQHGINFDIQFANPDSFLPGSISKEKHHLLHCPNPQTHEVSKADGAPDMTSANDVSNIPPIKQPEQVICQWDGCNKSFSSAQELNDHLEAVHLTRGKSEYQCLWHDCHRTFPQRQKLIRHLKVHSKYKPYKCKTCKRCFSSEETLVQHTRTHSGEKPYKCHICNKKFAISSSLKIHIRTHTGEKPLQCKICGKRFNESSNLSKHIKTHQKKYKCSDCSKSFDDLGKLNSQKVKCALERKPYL
Assay: PBM E-score (8-mer binding enrichment) (E-score (-0.5 to 0.5)); higher = stronger / more preferred TF binding
Settings: protein concentration: 200 nM; construct: GST-full length
Method: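 Universal 'all 10-mer' protein binding microarrays (Agilent AMADID 015681) probed with GST-tagged S. cerevisiae TFs (full-length or DBD) made by in vitro transcription/translation (PURExpress), about 100-200 nM. Bound TF was detected with fluorescent anti-GST. Each ungapped 8-mer (which stands for itself and its reverse complement) is scored by the PBM enrichment score (E-score), a modified Wilcoxon-Mann-Whitney statistic from -0.5 to +0.5, computed with the Universal PBM Analysis Suite. Scale: above 0.35 generally sequence-specific binding.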

Row | Sequence | PBM E-score
1 | GTTTAGCA | -0.0642
2 | GGGGTTTA | 0.126
3 | CAGTTACG | -0.0217
4 | AACCGCGA | 0.367
5 | ATTTCTGG | 0.0521
6 | ACCCTAGA | 0.359
7 | ACCCTGAC | 0.335
8 | ACTGCTAT | -0.0537
9 | ACGTCATA | -0.0571
10 | CCGGGTGA | 0.218
11 | CGTGACCC | 0.418
12 | GACAGTCA | -0.217
13 | AGGTTAGG | 0.348
14 | GGGGTACA | 0.249
15 | AGCCTTAT | -0.0493
16 | ACGAGTTA | 0.0684
17 | CCCCGGTA | 0.153
18 | ATACAGAA | 0.0186
19 | CGTTACCA | 0.31
20 | CCCCGTAA | 0.16
21 | AAGGTTGA | 0.149
22 | ACCTATAA | 0.188
23 | AAACGCCG | -0.159
24 | GCAGCTGC | -0.246
25 | CTCGTCAC | 0.099

Row | Sequence | PBM E-score
26 | ACCTTGGC | 0.106
27 | GGGTGACA | 0.252
28 | ATCAGTTC | -0.0391
29 | ACCTAACC | 0.269
30 | AGTACCAC | 0.208
31 | CGGAATCA | -0.0619
32 | AATCTTTG | 0.114
33 | GCCTTTGA | 0.0766
34 | AGTAAAGG | 0.132
35 | TGTGAACA | -0.0338
36 | ATGACCCC | 0.385
37 | CAGGGGTC | 0.321
38 | CGCACAAC | 0.122
39 | CCAGGTAA | 0.041
40 | TATCCGGA | 0.0937
41 | ACCCTCAT | 0.267
42 | ATGGTTGC | 0.0738
43 | AACCTATG | 0.258
44 | ATGAGCGC | -0.0149
45 | ACGGTTAG | 0.223
46 | ATTCTCTG | -0.159
47 | CTTAACCC | 0.387
48 | CTAACCCA | 0.326
49 | GGCGGTTA | 0.324
50 | CAAGTGTA | -0.0404

Row | Sequence | PBM E-score
51 | ACAATAGG | -0.0709
52 | CAGGGTAC | 0.437
53 | AGGTCAAG | 0.277
54 | AAACCTAT | 0.164
55 | GTACCCGA | 0.184
56 | GAATGGTA | 0.202
57 | CATAACAG | -0.0694
58 | CCTCAGAA | -0.0154
59 | GACCCTGC | 0.283
60 | CGGGTCAA | 0.163
61 | TCCATTAA | 0.13
62 | GGTGGTTA | 0.433
63 | CTGGCCCA | -0.095
64 | CGGGGTAC | 0.316
65 | CGATAACG | -0.174
66 | GATTTAGC | 0.118
67 | ACCTCGTA | 0.189
68 | AACGGCGA | 0.0503
69 | CAACTAAG | -0.00117
70 | AAGGTTGC | 0.343
71 | CCCCTGAA | 0.127
72 | CAATAACC | 0.468
73 | CCCACTTA | -0.0455
74 | AGGGTCAT | 0.449
75 | AGTGGCTC | -0.175

Row | Sequence | PBM E-score
76 | ACACGCTA | -0.194
77 | TCTTCGAA | 0.00843
78 | GCGTAACA | -0.135
79 | GCCCAACC | -0.0373
80 | CAGCAGCA | -0.198
81 | ACAGATCA | 0.0477
82 | GCAATAGC | -0.122
83 | CACTACCG | 0.129
84 | AAGACCCG | 0.0601
85 | CATCCAGC | -0.108
86 | GCCCTAGC | -0.148
87 | GGCAGACC | -0.192
88 | GGAAGGCA | -0.191
89 | GTCCCAAA | 0.0529
90 | GGGTTAAC | 0.403
91 | ATTAACCG | 0.331
92 | AAACCGGA | 0.00487
93 | CACCTCTA | 0.22
94 | ATAACCTG | 0.412
95 | ACCGTAAG | 0.101
96 | CACCTGTA | -0.0421
97 | CACAACCC | 0.414
98 | CAGTTAAG | 0.0515
99 | CGGGTTAG | 0.0706
100 | ACAGCGAC | -0.152

Row | Sequence | PBM E-score
101 | GACAGCCA | -0.146
102 | AGGGTCCG | -0.0112
103 | GTCAGAAC | 0.0394
104 | GAACCGGA | 0.0894
105 | CAGATACA | 0.0912
106 | CAATAACG | 0.138
107 | CGTCCTCA | -0.162
108 | CCTCTGAA | -0.072
109 | AAGGTTCA | 0.054
110 | ATAGGGTA | 0.38
111 | ACGATCGT | 0.0702
112 | GTACACAA | 0.12
113 | CCGGTAAC | 0.316
114 | GCCCACCA | -0.217
115 | AGTGATGA | -0.0675
116 | ACGTTAAC | 0.0746
117 | GGTACCAC | 0.362
118 | CGGTAATA | 0.219
119 | GAGATCCA | -0.0613
120 | CACCAGGA | 0.0532
121 | ACAGAAAG | 0.11
122 | CGATGGCG | -0.284
123 | CGGTTGTA | 0.153
124 | AGCCCTTG | -0.0802
125 | CGGCTGAC | -0.193

Row | Sequence | PBM E-score
126 | GGTCAAGA | 0.242
127 | CGGTTAAG | 0.289
128 | CTGTTATC | 0.0763
129 | AGGCCTTG | -0.0709
130 | CCTAACTA | 0.135
131 | ATTGGCAG | -0.219
132 | TATAACAA | 0.291
133 | ACCCCCTA | -0.354
134 | ACCCAGCA | 0.0307
135 | ATTGTGGC | 0.0557
136 | GCAATGCC | -0.104
137 | TCCCTGCA | 0.0185
138 | ATCCCTAC | -0.023
139 | AGAGGCCC | -0.108
140 | CATTAACC | 0.379
141 | AGGTTATC | 0.463
142 | AAGAGCAG | -0.247
143 | AACCTCTG | 0.306
144 | GTAATCAA | 0.146
145 | CTTTAACA | 0.123
146 | GAGTACCA | 0.247
147 | AGTACTTC | 0.148
148 | AACCAAAA | 0.364
149 | ACCCTGGC | 0.183
150 | GTTGGCCA | -0.015

Row | Sequence | PBM E-score
151 | AGTTGTGA | 0.193
152 | ATGGTTTA | 0.191
153 | ACTCTGCA | 0.0815
154 | TTAGAGAA | -0.0471
155 | ATAGCAGG | 0.0205
156 | AGCTTTAT | -0.0486
157 | ACCCTGTG | 0.367
158 | AGCTGTAG | -0.0501
159 | AGTTAACC | 0.289
160 | ATACTCTA | -0.0192
161 | ACGCTTGA | 0.0154
162 | CATGACCC | 0.38
163 | AAGGTAAC | 0.432
164 | CACCTCTC | -0.242
165 | CCACAGGG | 0.1
166 | AGTTACGA | 0.226
167 | CACCCGGG | 0.129
168 | AACCCAAA | 0.35
169 | CAACCCAA | 0.272
170 | CGCGATGA | 0.181
171 | TGAACCCA | 0.242
172 | GTAACCAC | 0.431
173 | ACCCTTAA | 0.443
174 | AAAGGTGG | 0.158
175 | CGGTACTA | 0.0114

Row | Sequence | PBM E-score
176 | CGTTATCA | 0.0155
177 | CCCTAACC | 0.33
178 | GCCGCAAC | 0.218
179 | CATATATA | 0.13
180 | TAAACCTA | 0.137
181 | GACCCTTA | 0.376
182 | AAAGGTCG | 0.323
183 | TCGGGTAA | 0.24
184 | CTGGCCGA | -0.318
185 | ACAACCAC | 0.361
186 | ACAACCAG | 0.23
187 | ACCAGGGA | -0.00163
188 | CGCCGCGC | -0.0986
189 | TACCCCAA | 0.363
190 | CTCCGAAC | -0.196
191 | CAAAACCC | 0.349
192 | AGGTTATA | 0.469
193 | ACCCTCAC | 0.251
194 | GAAGGTAA | 0.319
195 | CAAGTGAG | -0.196
196 | AAATAACA | 0.0357
197 | CGCCTGAG | -0.0453
198 | GGACCTCC | -0.134
199 | ACCCCTGA | 0.28
200 | GCTTTAAC | 0.186

Row | Sequence | PBM E-score
201 | GTAGCAAC | -0.0913
202 | GAGGGTTA | 0.45
203 | TAGTGCCA | -0.18
204 | CCCCACGC | -0.0232
205 | AGACAAAC | -0.0937
206 | CGGGTGAC | 0.167
207 | CGGTTATC | 0.424
208 | GTCCCCCA | -0.185
209 | TAACCGTA | 0.31
210 | CACACCTA | -0.0992
211 | CCAGGGTA | 0.323
212 | TACCCGCA | 0.364
213 | CCAGTTAG | 0.00998
214 | GAAGACCC | 0.236
215 | AAGCGTTA | -0.0244
216 | CGCTCACG | -0.0384
217 | CCAGATGA | -0.0669
218 | AACCTTAC | 0.318
219 | GTTGGTTA | 0.316
220 | AGCCACCC | -0.108
221 | ATCTGTCC | -0.318

— the supplement of paper PMC3334620
